What follows are molecules tested against Solute carrier family 2, facilitated glucose transporter member 1 (Homo sapiens) (UniProt P11166) (assay: ST_JUDE_LEISH: Cytotoxicity at 2uM final concentration against transgenic Leishmania Mexicana promastigotes LmGLUT1 that are glucose transport deficient and complemented with the human glucose transporter GLUT1. Activity is measured by DNA content using SYBR green in vitro).
Assay type: functional

Solute carrier family 2, facilitated glucose transporter member 1 (Homo sapiens), sequence (P11166 whole entry): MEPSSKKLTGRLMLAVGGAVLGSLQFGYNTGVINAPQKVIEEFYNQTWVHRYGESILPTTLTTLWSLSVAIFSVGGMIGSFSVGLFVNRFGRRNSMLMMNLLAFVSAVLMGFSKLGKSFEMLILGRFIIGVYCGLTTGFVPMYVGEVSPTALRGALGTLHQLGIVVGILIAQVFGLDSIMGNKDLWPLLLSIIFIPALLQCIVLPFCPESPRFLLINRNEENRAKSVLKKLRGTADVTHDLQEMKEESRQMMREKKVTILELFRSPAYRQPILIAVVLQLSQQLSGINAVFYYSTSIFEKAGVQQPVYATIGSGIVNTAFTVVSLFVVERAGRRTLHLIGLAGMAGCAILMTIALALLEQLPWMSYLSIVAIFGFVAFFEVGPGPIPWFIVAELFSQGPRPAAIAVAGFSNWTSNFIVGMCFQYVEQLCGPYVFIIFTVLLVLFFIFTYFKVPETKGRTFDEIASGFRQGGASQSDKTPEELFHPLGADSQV

Row | Structure (SMILES) | inhibition [%]
1 | Cc1nc(C)c(-c2ccc(S(=O)(=O)c3ccc(Cl)cc3)cc2)c(O)c1Cl | 9.02
2 | CCCN(CC1CC1)c1ncc(-c2cccc(CNCCC3CCCN3C)c2)cn1 (stereo not given) | 98.4
3 | CCN1CCN(CCCNc2c3ccccc3nc3ccccc23)CC1 | 65.5
4 | CCCCCC(=O)NCC(NCCCNc1cc(=O)c2ccccc2[nH]1)c1cc(Br)cc(Br)c1 (stereo not given) | 5.16
5 | CCCC1N=C(N)N=C(N)N1c1cccc([N+](=O)[O-])c1 (stereo not given) | 1.33
6 | Cc1cccc2nc(-c3ccc(-c4ccc(NC(=O)c5cncn5C)cc4)s3)[nH]c12 | 11.3
7 | CNC(=O)COC(=O)c1c2c(nc3ccccc13)C(=Cc1ccc3c(c1)OCO3)CCC2 | 1.88
8 | COc1ccc2nccc([C@@H](O)CN3CCC(NCc4ccc5c(c4)NC(=O)CS5)CC3)c2c1 | 1.65
9 | Cc1ccc2nc(-c3ccc(C(=O)NC4CCN(Cc5ccccc5)CC4)cc3)[nH]c2c1C | 11.5
10 | COc1cc2nc(N3CCC(CNC(=O)c4ccc(C(C)=O)cc4)CC3)nc(N)c2cc1OC | 2.39
11 | O=C(Nc1cc(Cl)cc(Cl)c1)Nc1ccccc1C(=O)NC1CCCCC1 | -0.12
12 | O=C(OCc1ccccn1)c1nc2ccccc2[nH]1 | 0.81
13 | Cc1cccc(Cl)c1Nc1nnc(-c2cccc(C(=O)NC[C@@H]3CC[C@H]4C[C@@H]3C4(C)C)c2)o1 | 10.6
14 | C[C@H](NC(=O)C1CCCC1)C(=O)Nc1ccc(-c2ccc(-c3nc4cc(C(F)(F)F)ccc4[nH]3)cc2)cc1 | 2.17
15 | COc1ccc2nccc([C@@H](O)CN3CCC(NCc4nc5c(cc4F)SCC(=O)N5)C(F)C3)c2c1 (stereo not given in full) | 5.83

Reference: ChEMBL document CHEMBL3433997, “St. Jude Leishmania screening dataset” (2016)
